Experimental data as given in PubChem BioAssay (NCI).
About 83,000 compounds went through this panel and 20% of them were active in at least one assay; those are over-represented in the sample as a whole.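 Interpretation: 100, growth as untreated; towards 0, rising growth inhibition; 0, no net growth; 0 to -100, cell death. Compounds scoring below 10 were considered active.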 Calls of active or inactive are those of the source.

Columns and labels:
Assay in all cases: NCI-60 one-dose screen, 48 h (100 = growth as untreated, 0 = no growth, -100 = all killed)
Details in all cases: 10 µM unless noted
SR leukemia = test system: SR leukemia
RPMI-8226 leukemia = test system: RPMI-8226 leukemia
OVCAR-5 ovarian = test system: OVCAR-5 ovarian
OVCAR-4 ovarian = test system: OVCAR-4 ovarian
SK-OV-3 ovarian = test system: SK-OV-3 ovarian
IGROV1 ovarian = test system: IGROV1 ovarian
OVCAR-3 ovarian = test system: OVCAR-3 ovarian
HS 578T breast = test system: HS 578T breast
NCI/ADR-RES ovarian = test system: NCI/ADR-RES ovarian
T-47D breast = test system: T-47D breast
BT-549 breast = test system: BT-549 breast
MDA-MB-435 melanoma = test system: MDA-MB-435 melanoma
SW-620 colon = test system: SW-620 colon
MCF7 breast = test system: MCF7 breast
HCT-116 colon = test system: HCT-116 colon
HCC-2998 colon = test system: HCC-2998 colon
KM12 colon = test system: KM12 colon
OVCAR-8 ovarian = test system: OVCAR-8 ovarian

Measured: growth

c1ccc(C(c2nc3ncncc3[nH]2)N2CSc3nc4ncncc4n3C2)cc1 (stereo unspecified)
inactive: SR leukemia 84.9% | RPMI-8226 leukemia 29.4% | OVCAR-5 ovarian 62.4% | OVCAR-4 ovarian 27.1% | SK-OV-3 ovarian 23.1% | IGROV1 ovarian 77.6% | OVCAR-3 ovarian 38.6% | HS 578T breast 77.2% | NCI/ADR-RES ovarian 44.4% | T-47D breast 34.4% | BT-549 breast 73.1% | MDA-MB-435 melanoma 29.2% | SW-620 colon 79% | MCF7 breast 14.2% | HCT-116 colon 41.5% | HCC-2998 colon 55.6% | KM12 colon 51.7%

O=C(CNc1nc(-c2cccc([N+](=O)[O-])c2)cs1)Nc1cccc(Cl)c1
inactive: SR leukemia 94.9% | OVCAR-8 ovarian 101% | OVCAR-5 ovarian 105% | OVCAR-4 ovarian 102% | SK-OV-3 ovarian 107% | IGROV1 ovarian 102% | OVCAR-3 ovarian 116% | HS 578T breast 110% | NCI/ADR-RES ovarian 105% | T-47D breast 100% | BT-549 breast 91.7% | MDA-MB-435 melanoma 105% | SW-620 colon 105% | MCF7 breast 91.3% | HCT-116 colon 112% | HCC-2998 colon 115%

Cn1cc(-c2nc(N)nnc2-c2c[nH]c3ccc(Br)cc23)c2cc(Br)ccc21
inactive: SR leukemia 20.4% | OVCAR-8 ovarian 57.8% | OVCAR-5 ovarian 79.9% | OVCAR-4 ovarian 110% | SK-OV-3 ovarian 72.4% | IGROV1 ovarian 43.7% | OVCAR-3 ovarian 26.8% | HS 578T breast 76.7% | NCI/ADR-RES ovarian 46.5% | T-47D breast 32.2% | BT-549 breast 48.8% | MDA-MB-435 melanoma 11.6% | SW-620 colon 29.2% | MCF7 breast 30.6% | HCT-116 colon 17.6% | HCC-2998 colon 81.9% | KM12 colon 27.6%

CC1=NC2=NN3C(=NN2C(c2ccccc2)=C1)N=NC(c1ccc(Br)cc1)=C3c1ccc(Br)cc1
inactive: SR leukemia 102% | RPMI-8226 leukemia 111% | OVCAR-5 ovarian 104% | OVCAR-4 ovarian 108% | SK-OV-3 ovarian 116% | IGROV1 ovarian 99.3% | OVCAR-3 ovarian 114% | HS 578T breast 105% | NCI/ADR-RES ovarian 119% | T-47D breast 108% | BT-549 breast 115% | MDA-MB-435 melanoma 110% | SW-620 colon 96.6% | MCF7 breast 94.4% | HCT-116 colon 117% | HCC-2998 colon 112% | KM12 colon 104%

C[C@H]1c2[nH]c3ccccc3c2C[C@H]2C(=O)N(CCCCCCC(=O)NO)CC(=O)N21
inactive: SR leukemia 30.8% | OVCAR-8 ovarian 64.5% | OVCAR-5 ovarian 80.7% | OVCAR-4 ovarian 97.1% | SK-OV-3 ovarian 101% | IGROV1 ovarian 93% | OVCAR-3 ovarian 79.9% | HS 578T breast 66.7% | NCI/ADR-RES ovarian 106% | T-47D breast 61% | MDA-MB-435 melanoma 84% | SW-620 colon 80.5% | MCF7 breast 70.8% | HCT-116 colon 72.8% | HCC-2998 colon 114% | KM12 colon 84.1%

COc1ccc(Cn2cc3c(c2-c2cc(OC)c(OC)c(OC)c2)CCc2c(CN4CCOCC4)noc2-3)cc1
inactive: SR leukemia 23.8% | RPMI-8226 leukemia 28.3% | OVCAR-5 ovarian 32.1% | OVCAR-4 ovarian 52.8% | SK-OV-3 ovarian 54.2% | IGROV1 ovarian 28.3% | HS 578T breast 15.3% | T-47D breast 61.5% | BT-549 breast 76.8% | SW-620 colon 30.4% | MCF7 breast 16.8% | HCT-116 colon 13.4% | KM12 colon 16.9%
active: OVCAR-3 ovarian 2.5% | NCI/ADR-RES ovarian 8.51% | MDA-MB-435 melanoma -19.9%

NC(N)=Nc1ccc(Oc2cccc(Nc3ccc(Cl)c(C(F)(F)F)c3)c2)cn1
inactive: SK-OV-3 ovarian 36.8% | NCI/ADR-RES ovarian 53.6% | T-47D breast 15.1% | BT-549 breast 16.5%
active: SR leukemia -54.6% | OVCAR-8 ovarian -66% | OVCAR-5 ovarian -64% | OVCAR-4 ovarian 6.69% | IGROV1 ovarian -38.2% | OVCAR-3 ovarian -93.8% | HS 578T breast -2.57% | MDA-MB-435 melanoma -86.2% | SW-620 colon -69.8% | MCF7 breast -60.3% | HCT-116 colon -69.4% | HCC-2998 colon -86.1% | KM12 colon -81.8%
